# ± gives the standard deviation.
# Test system: MILI (PIWIL2) piRISC loaded with piRNA #1 (26 nt)
# Experiment: pre-steady-state target cleavage rate (min^-1); guide: piRNA #1 5'p-UGAGGUAGUAGGUUGUAUAGUAUCCA; higher = faster piRNA-guided slicing of the target
# Conditions: auxiliary factor: 500 nM mouse GTSF1
# How it was run: (§1)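 The pre-steady-state cleavage rate came from a burst-and-steady-state fit to pooled data from three Cleave-'n-Seq trials, in which uncleaved targets were sequenced and normalised to depth and to weakly complementary targets. Each reaction held 0.1 nM transcribed, DNA-blocked target RNA library and 1 nM active affinity-purified piRISC carrying one synthetic guide, with or without 500 nM GTSF1 partner protein, in HEPES–potassium acetate buffer at 33 °C for 0–8 or 0–960 min. k3 was capped at 0.0001 min^-1.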
row,Sequence,pre-steady-state target cleavage rate
1,GGAGACCUUACCAUACAACCUACUACCUCA,0.134 ± 0.02
2,GGAGACGAUACUAACAACCUACUACCUCA,0.173 ± 0.012
3,GGAGUGGAUAGUAUACAACCUACUACCACA,0.0277 ± 0.0092
4,GGAGUCGUUACUAUACAACCUACUACCUCA,0.158 ± 0.011
5,GGAGACCAUUCUAUACAACCUAGUACCUCA,0.0977 ± 0.022
6,GGAGACCUAUCUAUGACAACCUACUACCUCA,0.0545 ± 0.0096
7,GGAGACGAUACUAUACAACGUACAACCUCA,0.0345 ± 0.0071
8,GGAGACCUAUCUAUACAACCUACUACCUACA,0.0858 ± 0.015
9,GGAGUGGAUUCUAUACAACGUACUACCUCA,0.0287 ± 0.0031
10,GGAGACCUAACUAUACAACCUACUACCUUA,0.12 ± 0.028
11,GGAGAGGAUACUAUACAACGUACAACCUCA,0.0104 ± 0.0029
12,GGAGACCUUACUAUACAACCAACUACCUCA,0.00455 ± 0.0024
13,GGAGACCUAACUAUACAACCUACUACCUAA,0.0853 ± 0.015
14,GGAGUGGAUACUAUAGCAACCUACUACCUCA,0.188 ± 0.009
15,GGAGUGGAUACUAGUACAACCUACUACCUCA,0.141 ± 0.011
16,GGAGACCUAACAAUACAACCUACUACCUCA,0.0822 ± 0.019
17,GGAGUGCAUACUAUACAACCUACUAGCUCA,0.0656 ± 0.0098
18,GGAGUGAUACUAUACAACCUACUACCUCA,0.174 ± 0.011
19,GGAGAGGAAACUAUACUACCUACUACCUCA,0.239 ± 0.025
20,GGAGACCUAUGAAUACAACCUACUACCUCG [g2:g18:cont:t1G],0.0085 ± 0.002

row,Sequence,pre-steady-state target cleavage rate
1,GGAGACCUAUGAAUACAACCUACAUACCUCA,0.00848 ± 0.0021
2,GGAGAGGAUACUAUACAACCUACUAUCUCA,0.131 ± 0.012
3,GGAGACGACUACUAUACAACCUACUACCUCA,0.204 ± 0.017
4,GGAGACGAAACUAUACAACCUACUAGCUCA,0.083 ± 0.025
5,GGAGUGGAUACAAUACAAGCUACUACCUCA,0.213 ± 0.015
6,GGAGAGGACUACUAUACAACCUACUACCUCA,0.186 ± 0.016
7,GGAGACGAUACUAUACAACGUACUUCCUCA,0.0234 ± 0.0059
8,GGAGACCUUACUCAUACAACCUACUACCUCA,0.122 ± 0.016
9,GGAGACGAUACUAUAAAACCUACUACCUCA,0.184 ± 0.013
10,GGAGACGAUUCUAUACAACCUAGUACCUCA,0.07 ± 0.011
11,GGAGACCAUACUAUACAACCUACUAGCCUCA,0.176 ± 0.024
12,GGAGUGGAUACUAUACAUCCUACUAGCUCA,0.0444 ± 0.0086
13,GGAGACCUAGCUAUACAACCUACUACCUCA,0.0862 ± 0.027
14,GGAGACCAUACUAUACAACCUCACUACCUCA,0.00609 ± 0.0028
15,GGAGACGAUACUAUACAACCUACUACCUAA,0.153 ± 0.015
16,GGAGAGGAUACUAUUCAACCUACUUCCUCA,0.0111 ± 0.0046
17,GGAGACCUAAUAUACAACCUACUACCUCA,0.0727 ± 0.014
18,GGAGUGGAUACUAUACAACGUACUACCUGA,0.0131 ± 0.0034
19,GGAGAGGUUACUAUUCAACCUACUACCUCA,0.164 ± 0.0098

# Test system: EfPiwi piRISC loaded with piRNA #1 (26 nt)
# Experiment: pre-steady-state target cleavage rate (min^-1); auxiliary factor: 500 nM Ephydatia muelleri Gtsf1; guide: piRNA #1 5'p-UGAGGUAGUAGGUUGUAUAGUAUCCA; MIWI and MILI are mouse PIWI proteins and EfPiwi is from a freshwater sponge; tags in brackets are library labels; higher = faster piRNA-guided slicing of the target
# Conditions: not given
# How it was run: as §1
row,Sequence,pre-steady-state target cleavage rate
1,GGAGACCUUACCAUACAACCUACUACCUCA,0.0112 ± 0.0056
2,GGAGACGAUACUAACAACCUACUACCUCA,0.00704 ± 0.0045
3,GGAGUGGAUAGUAUACAACCUACUACCACA,0.00327 ± 0.0018
4,GGAGUCGUUACUAUACAACCUACUACCUCA,0.0129 ± 0.0069
5,GGAGACCAUUCUAUACAACCUAGUACCUCA,0.00433 ± 0.0024
6,GGAGACCUAUCUAUGACAACCUACUACCUCA,0.00594 ± 0.0037
7,GGAGACGAUACUAUACAACGUACAACCUCA,0.00279 ± 0.0018
8,GGAGACCUAUCUAUACAACCUACUACCUACA,0.00445 ± 0.0039
9,GGAGUGGAUUCUAUACAACGUACUACCUCA,0.00313 ± 0.0019
10,GGAGACCUAACUAUACAACCUACUACCUUA,0.0211 ± 0.0092
11,GGAGAGGAUACUAUACAACGUACAACCUCA,0.00357 ± 0.0017
12,GGAGACCUUACUAUACAACCAACUACCUCA,0.00528 ± 0.003
13,GGAGACCUAACUAUACAACCUACUACCUAA,0.0641 ± 0.025
14,GGAGUGGAUACUAUAGCAACCUACUACCUCA,0.0919 ± 0.034
15,GGAGUGGAUACUAGUACAACCUACUACCUCA,0.175 ± 0.056
16,GGAGACCUAACAAUACAACCUACUACCUCA,0.00868 ± 0.0037
17,GGAGUGCAUACUAUACAACCUACUAGCUCA,0.00282 ± 0.0024
18,GGAGUGAUACUAUACAACCUACUACCUCA,0.186 ± 0.069
19,GGAGAGGAAACUAUACUACCUACUACCUCA,0.00544 ± 0.0027
20,GGAGACCUAUGAAUACAACCUACUACCUCG [g2:g18:cont:t1G],0.00485 ± 0.004

row,Sequence,pre-steady-state target cleavage rate
1,GGAGACCUAUGAAUACAACCUACAUACCUCA,< 0.0001
2,GGAGAGGAUACUAUACAACCUACUAUCUCA,0.081 ± 0.036
3,GGAGACGACUACUAUACAACCUACUACCUCA,0.01 ± 0.0046
4,GGAGACGAAACUAUACAACCUACUAGCUCA,0.00368 ± 0.0023
5,GGAGUGGAUACAAUACAAGCUACUACCUCA,0.00566 ± 0.0028
6,GGAGAGGACUACUAUACAACCUACUACCUCA,0.00553 ± 0.0037
7,GGAGACGAUACUAUACAACGUACUUCCUCA,0.00359 ± 0.0013
8,GGAGACCUUACUCAUACAACCUACUACCUCA,0.00389 ± 0.0032
9,GGAGACGAUACUAUAAAACCUACUACCUCA,0.00426 ± 0.0022
10,GGAGACGAUUCUAUACAACCUAGUACCUCA,0.00392 ± 0.0022
11,GGAGACCAUACUAUACAACCUACUAGCCUCA,0.00697 ± 0.0031
12,GGAGUGGAUACUAUACAUCCUACUAGCUCA,0.00367 ± 0.0024
13,GGAGACCUAGCUAUACAACCUACUACCUCA,0.00604 ± 0.0058
14,GGAGACCAUACUAUACAACCUCACUACCUCA,0.0127 ± 0.0078
15,GGAGACGAUACUAUACAACCUACUACCUAA,0.103 ± 0.033
16,GGAGAGGAUACUAUUCAACCUACUUCCUCA,0.00313 ± 0.0024
17,GGAGACCUAAUAUACAACCUACUACCUCA,0.0061 ± 0.0043
18,GGAGUGGAUACUAUACAACGUACUACCUGA,0.00457 ± 0.0015
19,GGAGAGGUUACUAUUCAACCUACUACCUCA,0.00359 ± 0.0029
